The source of these data is PubChem BioAssay (NCATS).

The structures appear in SMILES notation. Results filed as inconclusive are left out. Entries that show only a call come without a potency. Unmarked numbers belong to inactive results. Active and inactive are the calls of the source. Calls come from the whole dose curve; as a rule, active = well fitted inhibition curve with a large enough effect; inconclusive = small, poorly fitted or top-dose-only effect; inactive = flat fitted curve, though single readings scatter. Where a SMILES comes first, the peptide text is derived from it. [ ]: non-standard residue; d: D form. ξ: configuration not given here. ξPhe(βξ-Me) = CC(c1ccccc1)C(N)C(=O)O; GABA = NCCCC(=O)O

This test concerns the target Calcium and integrin-binding protein 1 (Homo sapiens) (UniProt Q99828). Description: Primary qHTS for Identification of Calcium Integrin Binding Protein 1 (CIB1) Competitor (AID 1508620).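 Note: GST tagged CIB1 binding a fluorescein labelled alphaIIb integrin peptide tracer; top concentration of the series differs between compounds.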 The procedure, abridged: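 CIB1-GST (1 uM final) and compound incubated 15 min at room temperature before adding FITC-alphaIIb peptide tracer (100 nM final). Competition for binding read by fluorescence polarization (ex 480, em 540) after another 15 min at room temperature.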

Chain of Calcium and integrin-binding protein 1 (Homo sapiens) (Q99828 whole entry, looked up): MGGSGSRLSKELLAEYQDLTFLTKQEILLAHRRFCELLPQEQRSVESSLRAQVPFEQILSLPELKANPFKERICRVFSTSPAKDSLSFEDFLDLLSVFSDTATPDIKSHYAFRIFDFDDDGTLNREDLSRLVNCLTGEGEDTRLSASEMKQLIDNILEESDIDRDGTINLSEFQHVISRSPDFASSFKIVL

In the case of `CNC(=O)O[C@H]1COc2ccc(N3CCN(C4COC4)CC3)cc2[C@@H]1NC(=O)c1ccc(F)cc1`, the Potency result was “inactive”.

Take `CC1(CO)CC[C@]2(C(=O)O[C@@H]3O[C@H](CO)[C@@H](O)[C@H](O)[C@H]3O)CC[C@]3(C)C(=CCC4[C@@]5(C)CC[C@H](O[C@@H]6O[C@H](C(=O)O)[C@@H](O)[C@H](O)[C@H]6O)C(C)(C)C5CC[C@]43C)C2C1` (stereo partly drawn): the Potency result was “inactive”.

As for `Cc1c(CN(C)C(=O)/C=C/c2cnc3c(c2)CCC(=O)N3)oc2ccccc12`, the Potency entry is “inactive”.

For the molecule `CC(=O)O[C@@]1(C)C[C@@H](O)[C@]2(O)C=CO[C@@H](O[C@@H]3O[C@H](CO)[C@@H](O)[C@H](O)[C@H]3O)[C@@H]21`, the Potency result was “inactive”.

Consider `C=CC1(C)C=C2C(O)CC3C(C)(C(=O)O)CCCC3(C)C2CC1` (stereo not drawn), for which the Potency entry was “inactive”.

As for `COC(=O)c1ccc(O[C@@H]2O[C@H](CO)[C@@H](O)[C@H](O)[C@H]2O)c(OC)c1`, the Potency result is “inactive”.

On to `CCOc1ccc(-c2ccc(Cn3c(CC(C)(C)C(=O)O)c(SC(C)(C)C)c4cc(OCc5ccc(C)cn5)ccc43)cc2)cn1`, for which the Potency entry was “inactive”.

As for `CO/N=C(/C(=O)N[C@@H]1C(=O)N2C(C(=O)O)=C(CSC(=O)c3ccco3)CS[C@H]12)c1csc(N)n1`, the Potency entry is “inactive”.

`CC(=O)N[C@H]1[C@H](O[C@H]2CC[C@@]3(C)C(CC[C@]4(C)C3CC=C3C5CC(C)(C)CC[C@]5(C(=O)O)[C@H](O[C@@H]5O[C@H](CO)[C@@H](O)[C@H](O)[C@H]5O)C[C@]34C)C2(C)C)O[C@H](CO[C@@H]2OC[C@H](O)[C@H](O)[C@H]2O[C@@H]2OC[C@@H](O)[C@H](O)[C@H]2O)[C@@H](O)[C@@H]1O` (stereo partly drawn): the Potency result is “inactive”.

For the molecule `C[C@@H]1C(=O)O[C@H]2CC34[C@H]5C[C@@H](C(C)(C)C)C36[C@@H](OC(=O)[C@@H]6O)OC4(C(=O)O5)[C@]21O` (stereo partly drawn), the Potency result is “inactive”.

Regarding `CC(O)(CC(=O)O)CC(=O)O[C@@H]1[C@@H](O)[C@H](OCCc2ccccc2)O[C@H](CO)[C@H]1O` (stereo partly drawn), the Potency result was “inactive”.

As to `COc1cc(/C=C/c2cc(O)cc(O[C@@H]3O[C@H](CO)[C@@H](O)[C@H](O)[C@H]3O)c2)ccc1O`, the Potency entry is “inactive”.

As to `COC(=O)C1=CO[C@@H](O[C@@H]2O[C@H](CO)[C@@H](O)[C@H](O)[C@H]2O)[C@@H]2[C@@H](C)[C@@H](O)C[C@H]12`, the Potency entry was “inactive”.

As for `CC(C)CC1NC(=O)C(C(C)c2ccccc2)NC(=O)C(C(C)C)NC(=O)C(C)NC(=O)CCCNC(=O)C(Cc2c[nH]c3ccccc23)NC(=O)C(C)NC1=O` (stereo not drawn) (cyclo([GABA]AV[ξPhe(βξ-Me)]LAW); configuration not given here), the Potency result was “inactive”.

As for `Cc1ccc(Sc2cncc3sc(C(N)=O)cc23)cc1`, the Potency entry was “inactive”.

In the case of `O=C(O)CCc1cccc(O[C@@H]2O[C@H](CO)[C@@H](O)[C@H](O)[C@H]2O)c1O`, the Potency entry is “inactive”.

Turning to `C=C1CCC2C(C)(C(=O)O)CC(O)CC2(C)C1CC/C(C)=C/C(=O)O` (stereo not drawn), the Potency entry is “inactive”.

On to `CC1CCCC2OC2C(=O)c2c(O)cc(O)cc2CC(=O)O1` (stereo not drawn), for which the Potency entry is “inactive”.

For `C=C1CC[C@H]2[C@@](C)(CCC[C@@]2(C)C(=O)O)[C@@H]1CCC(C)CCO` (stereo partly drawn), the Potency entry is “inactive”.

As to `CC1=CC(=O)C2C(C)(C)CCCC2(C)C12CCC1(COC(=O)C1)O2` (stereo not drawn), the Potency result is “inactive”.

On to `CC1(C)CC2C3=CCC4C5(C)CCC(OC6OC(CO)C(O)C(OC7OC(CO)C(O)C(OC8OC(CO)C(O)C(OC9OC(COC%10OC(CO)C(O)C(O)C%10O)C(O)C(O)C9O)C8O)C7O)C6O)C(C)(C)C5CCC4(C)C3(C)CCC2(C(=O)O)CC1O` (stereo not drawn), for which the activity change, negative = inhibition is 1.69% [at 12.4 µM].

Consider `CC(=O)NC(C(=O)OC1CCC(C)(C)C2CC=C3C(=O)OCC3(O)C12C)C(C)C` (stereo not drawn), for which the Potency result is “inactive”.

`CC1(C)CC[C@]2(C(=O)O)CC[C@]3(C)C(=CCC4[C@@]5(C)C[C@H](O)[C@H](O[C@@H]6OC[C@H](O)[C@H](O)[C@H]6O)[C@@](C)(CO)C5CC[C@]43C)[C@@H]2C1` (stereo partly drawn): the Potency entry was “inactive”.

For the molecule `O=C(COc1ccc(Cl)cc1)NC1CCC(NC(=O)COc2ccc(Cl)cc2)CC1` (stereo not drawn), the Potency result is “inactive”.

In the case of `CCCCS(=O)(=O)Nc1ncnc(OCCOc2ncc(Br)cn2)c1-c1ccc(Br)cc1`, the Potency result was “inactive”.

For the molecule `COC(=O)C1=COC(OC2OC(CO)C(O)C(O)C2O)C2C1CC(OC(=O)C(O)CC(=O)O)C2C` (stereo not drawn), the Potency result is “inactive”.

As for `COc1ccccc1CC(C(=O)O)N(C)C(=O)c1ccccc1` (stereo not drawn), the Potency entry is “inactive”.

For `COC(=O)[C@@]1(C)CC[C@]2(C(=O)O[C@@H]3O[C@H](CO)[C@@H](O)[C@H](O)[C@H]3O)CC[C@]3(C)C(=CCC4[C@@]5(C)CC[C@H](O[C@@H]6O[C@H](C(=O)O)[C@@H](O)[C@H](O)[C@H]6O)C(C)(C)C5CC[C@]43C)[C@@H]2C1` (stereo partly drawn), the Potency result is “inactive”.
